# Measurements taken from the supplement of paper PMC8728848.
# About 410 targets per protein were measured; listed, in parts, are those with the strongest signals and a random draw of the rest.
# B1: Siglec-9 (Homo sapiens), Q9Y336 (protein)
# chain: MLLLLLPLLWGRERAEGQTSKLLTMQSSVTVQEGLCVHVPCSFSYPSHGWIYPGPVVHGYWFREGANTDQDAPVATNNPARAVWEETRDRFHLLGDPHTKNCTLSIRDARRSDAGRYFFKMEKGSIKWNYKHHRLSVNVTALTHRPNILIPGTLESGCPQNLTCSVPWACEQGTPPMISWIGTSVSPLDPSTTRSSVLTLIPQPQDHGTSLTCQVTFPGASVTTNKTVHLNVSYPPQNLTMTVFQGDGTVSTVLGNGSSLSLPEGQSLRLVCAVDAVDSNPPARLSLSWRGLTLCPSQPSNPGVLELPWVHLRDAAEFTCRAQNPLGSQQVYLNVSLQSKATSGVTQGVVGGAGATALVFLSFCVIFVVVRSCRKKSARPAAGVGDTGIEDANAVRGSASQGPLTEPWAEDSPPDQPPPASARSSVGEGELQYASLSFQMVKPWDSRGQEATDTEYSEIKIHR
# Key:
# Assay in all cases: glycan array binding signal (z-score within array); higher = stronger binding
# Settings in all cases: glycan notation: IUPAC condensed, linker removed; mutation: R120K
# [1] = molecular target: Fuc(a1-2)Gal(b1-3)GlcNAc(b1-3)GalNAc
# How it was run: (§1)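 Arrays were curated from the Consortium for Functional Glycomics database, 3228 in total, and kept only where the protein sequence was available. Binding is expressed as a within-array Z-score. This score was averaged across arrays of the same protein sequence at different concentrations or buffers and across linkers, and negative values can be read as non-binding.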
# [2] = molecular target: Fuc(a1-2)Gal(b1-3)[Fuc(a1-4)]GlcNAc(b1-2)Man(a1-3)[Fuc(a1-2)Gal(b1-3)[Fuc(a1-4)]GlcNAc(b1-2)Man(a1-3)]Man(b1-4)GlcNAc(b1-4)GlcNAc
# How it was run: as §1
# [3] = molecular target: Fuc(a1-2)Gal(b1-4)Fuc(a1-3)]GlcNAc(b1-2)Man(a1-3)[Fuc(a1-2)Gal(b1-4)[Fuc(a1-3)]GlcNAc(b1-2)Man(a1-6)]Man(b1-4)GlcNAc(b1-4)GlcNAc
# How it was run: as §1
# [4] = molecular target: Fuc(a1-2)Gal(b1-4)GlcNAc(b1-3)Gal(b1-4)GlcNAc(b1-2)Man(a1-3)[Fuc(a1-2)Gal(b1-4)GlcNAc(b1-3)Gal(b1-4)GlcNAc(b1-2)Man(a1-6)]Man(b1-4)GlcNAc(b1-4)GlcNAc
# How it was run: as §1
# [5] = molecular target: Fuc(a1-2)Gal(b1-4)[Fuc(a1-3)]GlcNAc
# How it was run: as §1
# [6] = molecular target: Fuc(a1-2)Gal6S(b1-3)GlcNAc6S
# How it was run: as §1
# [7] = molecular target: Fuc(a1-2)[Gal(a1-3)]Gal(b1-3)GlcNAc(b1-2)Man(a1-3)[Fuc(a1-2)[Gal(a1-3)]Gal(b1-3)GlcNAc(b1-2)Man(a1-6)]Man(b1-4)GlcNAc(b1-4)[Fuc(a1-6)]GlcNAc
# How it was run: as §1
# [8] = molecular target: Fuc(a1-2)[Gal(a1-3)]Gal(b1-4)GlcNAc(b1-3)[Fuc(a1-2)[Gal(a1-3)]Gal(b1-4)GlcNAc(b1-6)]GalNAc
# How it was run: as §1
# Fuc(a1-3)GlcNAc = molecular target: Fuc(a1-3)GlcNAc
# How it was run: as §1
# [9] = molecular target: Fuc(a1-3)[Gal(b1-4)]GlcNAc(b1-3)Gal(b1-3)[Fuc(a1-4)]GlcNAc
# How it was run: as §1
# Fuc(a1-4)GlcNAc = molecular target: Fuc(a1-4)GlcNAc
# How it was run: as §1
# [10] = molecular target: Gal(a1-3)Gal(b1-3)GlcNAc(b1-2)Man
# How it was run: as §1
# [11] = molecular target: Gal(a1-3)Gal(b1-4)[Fuc(a1-3)]GlcNAc(b1-2)Man(a1-3)[Gal(a1-3)Gal(b1-4)[Fuc(a1-3)]GlcNAc(b1-2)Man(a1-6)]Man(b1-4)GlcNAc(b1-4)GlcNAc
# How it was run: as §1
# [12] = molecular target: Gal(b1-3)GlcNAc(b1-2)Man(a1-3)[Gal(b1-3)GlcNAc(b1-2)Man(a1-6)]Man(b1-4)GlcNAc(b1-4)[Fuc(a1-6)]GlcNAc
# How it was run: as §1
# Gal(b1-4)Gal = molecular target: Gal(b1-4)Gal
# How it was run: as §1
# [13] = molecular target: Gal(b1-4)GlcNAc(b1-3)Gal(b1-3)GalNAc
# How it was run: as §1
# [14] = molecular target: Gal(b1-4)GlcNAc(b1-3)Gal(b1-4)GlcNAc(b1-2)Man(a1-3)[Gal(b1-4)GlcNAc(b1-3)Gal(b1-4)GlcNAc(b1-2)Man(a1-6)]Man(b1-4)GlcNAc(b1-4)[Fuc(a1-6)]GlcNAc
# How it was run: as §1
# [15] = molecular target: Gal(b1-4)GlcNAc(b1-3)Gal(b1-4)GlcNAc(b1-3)Gal(b1-4)GlcNAc(b1-3)Gal(b1-4)GlcNAc(b1-2)[Gal(b1-4)GlcNAc(b1-3)Gal(b1-4)GlcNAc(b1-3)Gal(b1-4)GlcNAc(b1-3)Gal(b1-4)GlcNAc(b1-6)]Man(a1-6)[Gal(b1-4)GlcNAc(b1-3)Gal(b1-4)GlcNAc(b1-3)Gal(b1-4)GlcNAc(b1-3)Gal(b1-4)GlcNAc(b1-2)Man(a1-3)]Man(b1-4)GlcNAc(b1-4)[Fuc(a1-6)]GlcNAc
# How it was run: as §1
# [16] = molecular target: Gal(b1-4)GlcNAc(b1-3)GalNAc
# How it was run: as §1
# [17] = molecular target: Gal(b1-4)GlcNAc(b1-6)GalNAc
# How it was run: as §1
# Gal(b1-4)GlcNAc6P = molecular target: Gal(b1-4)GlcNAc6P
# How it was run: as §1
# Gal3S(b1-3)GlcNAc = molecular target: Gal3S(b1-3)GlcNAc
# How it was run: as §1
# GalNAc3S(b1-4)GlcNAc = molecular target: GalNAc3S(b1-4)GlcNAc
# How it was run: as §1
# GalNAc3S(b1-4)GlcNAc3S = molecular target: GalNAc3S(b1-4)GlcNAc3S
# How it was run: as §1
# [18] = molecular target: GalNAc3S(b1-4)[Fuc(a1-3)]GlcNAc
# How it was run: as §1
# [19] = molecular target: GlcNAc(b1-2)Man(a1-3)[GlcNAc(b1-2)Man(a1-6)]Man(b1-4)GlcNAc(b1-4)[Fuc(a1-6)]GlcNAc
# How it was run: as §1
# [20] = molecular target: GlcNAc(b1-2)[GlcNAc(b1-4)]Man(a1-3)[GlcNAc(b1-4)][GlcNAc(b1-2)Man(a1-6)]Man(b1-4)GlcNAc(b1-4)GlcNAc
# How it was run: as §1
# [21] = molecular target: GlcNAc(b1-2)[GlcNAc(b1-6)]Man(a1-6)[GlcNAc(b1-2)Man(a1-3)]Man(b1-4)GlcNAc(b1-4)GlcNAc
# How it was run: as §1
# [22] = molecular target: GlcNAc(b1-3)Gal(b1-4)GlcNAc(b1-2)Man(a1-3)[GlcNAc(b1-3)Gal(b1-4)GlcNAc(b1-2)Man(a1-6)]Man(b1-4)GlcNAc(b1-4)[Fuc(a1-6)]GlcNAc
# How it was run: as §1
# [23] = molecular target: GlcNAc(b1-3)Gal(b1-4)GlcNAc(b1-2)[GlcNAc(b1-3)Gal(b1-4)GlcNAc(b1-6)]Man(a1-6)[GlcNAc(b1-3)Gal(b1-4)GlcNAc(b1-2)Man(a1-3)]Man(b1-4)GlcNAc(b1-4)GlcNAc
# How it was run: as §1
# [24] = molecular target: GlcNAc(b1-3)Gal(b1-4)GlcNAc(b1-3)GalNAc
# How it was run: as §1
# Kdn(a2-3)Gal(b1-4)Glc = molecular target: Kdn(a2-3)Gal(b1-4)Glc
# How it was run: as §1
# [25] = molecular target: Man(a1-2)Man(a1-2)Man(a1-6)[Man(a1-3)]Man
# How it was run: as §1
# [26] = molecular target: Man(a1-2)Man(a1-6)[Man(a1-3)]Man(a1-6)[Man(a1-2)Man(a1-2)Man(a1-3)]Man
# How it was run: as §1
# Neu5Ac(a2-3)Gal = molecular target: Neu5Ac(a2-3)Gal
# How it was run: as §1
# [27] = molecular target: Neu5Ac(a2-3)Gal(b1-3)GalNAc
# How it was run: as §1
# [28] = molecular target: Neu5Ac(a2-3)Gal(b1-3)GalNAc(b1-4)Gal(b1-4)Glc
# How it was run: as §1
# [29] = molecular target: Neu5Ac(a2-3)Gal(b1-3)GalNAc(b1-4)[Neu5Ac(a2-8)Neu5Ac(a2-3)]Gal(b1-4)Glc
# How it was run: as §1
# [30] = molecular target: Neu5Ac(a2-3)Gal(b1-3)GlcNAc(b1-2)Man(a1-3)[Neu5Ac(a2-3)Gal(b1-3)GlcNAc(b1-2)Man(a1-6)]Man(b1-4)GlcNAc(b1-4)GlcNAc
# How it was run: as §1
# [31] = molecular target: Neu5Ac(a2-3)Gal(b1-3)]Neu5Ac(a2-3)Gal(b1-4)]GlcNAc
# How it was run: as §1
# Neu5Ac(a2-3)Gal(b1-4)Glc = molecular target: Neu5Ac(a2-3)Gal(b1-4)Glc
# How it was run: as §1
# [32] = molecular target: Neu5Ac(a2-3)Gal(b1-4)GlcNAc(b1-2)Man(a1-3)[GlcNAc(b1-4)][Neu5Ac(a2-3)Gal(b1-4)GlcNAc(b1-2)Man(a1-6)]Man(b1-4)GlcNAc(b1-4)GlcNAc
# How it was run: as §1
# [33] = molecular target: Neu5Ac(a2-3)Gal(b1-4)[Fuc(a1-3)]GlcNAc(b1-6)[Gal(b1-3)]GalNAc
# How it was run: as §1
# [34] = molecular target: Neu5Ac(a2-6)Gal(b1-4)GlcNAc(b1-2)[Neu5Ac(a2-6)Gal(b1-4)GlcNAc(b1-4)]Man(a1-3)[GlcNAc(b1-4)][Neu5Ac(a2-6)Gal(b1-4)GlcNAc(b1-2)[Neu5Ac(a2-6)Gal(b1-4)GlcNAc(b1-6)]Man(a1-6)]Man(b1-4)GlcNAc(b1-4)GlcNAc
# How it was run: as §1
# [35] = molecular target: Neu5Ac(a2-6)Gal(b1-4)GlcNAc(b1-3)Gal(b1-3)GlcNAc
# How it was run: as §1
# [36] = molecular target: Neu5Ac(a2-6)GlcNAc(b1-4)GlcNAc
# How it was run: as §1
# [37] = molecular target: Neu5Ac(a2-8)Neu5Ac(a2-8)Neu5Ac(a2-3)[GalNAc(b1-4)]Gal(b1-4)Glc
# How it was run: as §1
# [38] = molecular target: Neu5Ac(b2-6)Gal(b1-4)GlcNAc
# How it was run: as §1
# [39] = molecular target: Neu5Gc(a2-8)Neu5Gc(a2-3)Gal(b1-4)GlcNAc(b1-3)Gal(b1-4)GlcNAc
# How it was run: as §1
# [40] = molecular target: Neu5Gc(b2-6)Gal(b1-4)GlcNAc
# How it was run: as §1
binder,measurement,setting,value
B1,glycan array binding signal (z-score),[1],-0.33
same,glycan array binding signal (z-score),[2],2.09
same,glycan array binding signal (z-score),[3],6.8
same,glycan array binding signal (z-score),[4],-0.282
same,glycan array binding signal (z-score),[5],-0.297
same,glycan array binding signal (z-score),[6],2.46
same,glycan array binding signal (z-score),[7],1.14
same,glycan array binding signal (z-score),[8],5.67
same,glycan array binding signal (z-score),Fuc(a1-3)GlcNAc,-0.568
same,glycan array binding signal (z-score),[9],-0.304
same,glycan array binding signal (z-score),Fuc(a1-4)GlcNAc,2.96
same,glycan array binding signal (z-score),[10],0.513
same,glycan array binding signal (z-score),[11],3.77
same,glycan array binding signal (z-score),[12],-0.25
same,glycan array binding signal (z-score),Gal(b1-4)Gal,1.95
same,glycan array binding signal (z-score),[13],0.236
same,glycan array binding signal (z-score),[14],-0.136
same,glycan array binding signal (z-score),[15],-0.342
same,glycan array binding signal (z-score),[16],-0.357
same,glycan array binding signal (z-score),[17],0.335
same,glycan array binding signal (z-score),Gal(b1-4)GlcNAc6P,0.464
same,glycan array binding signal (z-score),Gal3S(b1-3)GlcNAc,-0.347
same,glycan array binding signal (z-score),GalNAc3S(b1-4)GlcNAc,-0.59
same,glycan array binding signal (z-score),GalNAc3S(b1-4)GlcNAc3S,-0.23
same,glycan array binding signal (z-score),[18],-0.228
same,glycan array binding signal (z-score),[19],-0.036
same,glycan array binding signal (z-score),[20],8.32
same,glycan array binding signal (z-score),[21],-0.232
same,glycan array binding signal (z-score),[22],0.432
same,glycan array binding signal (z-score),[23],-0.559
same,glycan array binding signal (z-score),[24],0.35
same,glycan array binding signal (z-score),Kdn(a2-3)Gal(b1-4)Glc,0.194
same,glycan array binding signal (z-score),[25],0.213
same,glycan array binding signal (z-score),[26],-0.231
same,glycan array binding signal (z-score),Neu5Ac(a2-3)Gal,-0.145
same,glycan array binding signal (z-score),[27],4.95
same,glycan array binding signal (z-score),[28],0.412
same,glycan array binding signal (z-score),[29],0.069
same,glycan array binding signal (z-score),[30],3.12
same,glycan array binding signal (z-score),[31],-0.118
same,glycan array binding signal (z-score),Neu5Ac(a2-3)Gal(b1-4)Glc,4.42
same,glycan array binding signal (z-score),[32],-0.284
same,glycan array binding signal (z-score),[33],-0.345
same,glycan array binding signal (z-score),[34],-0.023
same,glycan array binding signal (z-score),[35],-0.551
same,glycan array binding signal (z-score),[36],-0.275
same,glycan array binding signal (z-score),[37],-0.338
same,glycan array binding signal (z-score),[38],-0.52
same,glycan array binding signal (z-score),[39],-0.414
same,glycan array binding signal (z-score),[40],-0.2
